Data on 63 molecules can be found in PubChem BioAssay AID651571 (The Scripps Research Institute Molecular Screening Center, 2012).

Structures are written as SMILES. Among all 1,500 compounds or so, about 1,300 (87%) were called active. The set was probably picked from earlier hits. Not all results are given here. Values without a mark were called inactive. Rule as the data show it: active = inhibition above about 9%; inactive = the rest.

One may read the inhibition as the relative decrease from the control value, in per cent.

The assay in a line: binders of anti-gp120 antibody PG9, confirmation, biochemical, TR-FRET (AID 651571). Particulars: TR-FRET PG9 antibody binding, at 6.7 µM, hits give high values. In general terms: TR-FRET usually uses a lanthanide donor and a delayed reading to cut background.
Turning to `COc1ccc(-c2c(C)nn3c(N4CCC(C(=O)N5CCCCC5)CC4)cc(C)nc23)cc1OC`, the inhibition was 13.9% (active).
As for `C=CCn1c(=NC(=O)c2cccs2)sc2cc(NC(C)=O)ccc21`, the figure is 9.74% (active); as for `CC(C)OCCCNC(=O)c1cc(Sc2ccc(F)cc2)nc2ccccc12`, 25.9% (active); as for `CCCOc1ccc(C2C(C(=O)c3ccc(C)o3)=C(O)C(=O)N2CCCn2ccnc2)cc1` (stereo not drawn), 53% (active).
The value for `Cc1nc(-c2ccccc2)sc1-c1nc(-c2ccccc2)ncc1S(=O)(=O)c1ccccc1` was 8.54%; that for `O=C(COC(=O)c1ccc2c(c1)OCCO2)NCc1ccccc1Cl` was 29.8% (active); that for `O=C1COc2ccc(C(=O)COC(=O)c3ccccc3Cl)cc2N1` was 24.8% (active).
The value for `N#Cc1c(N)nc2c3c(sc(=N)c2c1N)NC(=O)CC3c1ccccc1Cl` (stereo not drawn) was 24.9% (active).
As to `O=C(C1=C(O)C(=O)N(Cc2ccccc2)C1c1ccco1)c1ccco1` (stereo not drawn), the inhibition was 31.8% (active).
`O=C(O)CCCCCNc1ncnc2ccc(Br)cc12`: the inhibition was 28.1% (active).
Regarding `Cc1cccc(Nc2nc3c(S(=O)(=O)c4ccccc4)nnn3c3ccccc23)c1C`, the inhibition is 41.2% (active).
The value for `N#Cc1ccccc1Sc1ccccc1C(=O)OCC(=O)NC1CCCCC1` was 27.3% (active); that for `Fc1cc(F)c2nc(Nc3nc4c(F)cccc4s3)sc2c1` was 9.6% (active).
As for `COc1ccc(CC(=O)Nc2ccc(-c3nnc(-c4ccccc4)o3)cc2)cc1`, the figure is 18.3% (active); as for `N#Cc1c(-c2cccs2)nc(SCC(=O)c2ccc(Br)cc2)[nH]c1=O`, 29.8% (active).
As for `COc1ccc(CCNC(=O)CSc2nc(-c3ccc(OC)c(OC)c3)ccc2C#N)cc1`, the figure is 26% (active); as for `N#C/C=C1\Sc2ccccc2C(=O)N1CC(=O)N1CCN(S(=O)(=O)c2ccccc2)CC1`, 22.1% (active); as for `O=C1C(=O)N(CCN2CCOCC2)C(c2cccc(Cl)c2)/C1=C(/O)c1ccc2c(c1)OCO2` (stereo not drawn), 26.7% (active).
As for `Cc1nc2cc(NC(=O)CSc3nc4c(C)cccc4cc3C#N)ccc2s1`, the inhibition was 46.4% (active).
For `CCCc1nc(SCC(=O)Nc2ccc(S(=O)(=O)N(C)C)cc2)c2ccccc2n1`, the inhibition was 34.5% (active).
The value for `Cc1cc2c(cc1C)N1C(=O)c3cc4ccccc4cc3NC(=O)C1C(=O)N2` (stereo not drawn) was 12.3% (active); that for `CCCCNC(=O)CSc1nc2n[nH]c(C)c2c(=N)n1-c1cccc(Cl)c1C` was 38.3% (active); that for `Cn1c(=S)sc2ccc3ccccc3c21` was 11.9% (active).
As for `O=C(O)CCC(=O)Nc1nc2ccc([N+](=O)[O-])cc2s1`, the figure is 5.06%; as for `Cc1c(-c2ccccc2)nc(N)c(C#N)c1-c1cccs1`, 18.6% (active).
As for `CC1(C)Cc2ccccc2-c2[nH]c(=S)[nH]c(=O)c21`, the figure is 9.89% (active); as for `C=CCOc1cccc(C2C(C(=O)c3ccc(C)o3)=C(O)C(=O)N2CCCn2ccnc2)c1` (stereo not drawn), 19.4% (active).
`CC(=O)c1sc(NC(=O)CCCOc2ccccc2C)nc1C`: the inhibition is 18.4% (active).
With `COc1cccc(-c2ccc(C#N)c(SCC(=O)NCCc3ccc(Cl)cc3)n2)c1`, the inhibition was 7.22%.
For the molecule `O=C(N=C1SC2CS(=O)(=O)CC2N1Cc1ccccc1)c1ccccc1` (stereo not drawn), the inhibition was 34.1% (active).
The value for `CCOc1ccc2cc(C#N)c(SCC(=O)OC)nc2c1` was 48.4% (active); that for `O=C(Nc1cccc(S(=O)(=O)Nc2ccc(Cl)cc2)c1)c1ccc2c(c1)OCCO2` was 23.1% (active); that for `O=C(Nc1nnc(-c2ccccc2F)s1)c1ccccc1F` was 38.5% (active).
As for `Cc1ccc(-n2ncc3c(=O)n(-c4ccc(C)c(C)c4)c(-c4ccco4)nc32)cc1`, the figure is 8.17%.
The value for `Cc1cc(Br)ccc1NC(=O)c1sc2ncn(CC(=O)N3CCN(c4ccccn4)CC3)c(=O)c2c1C` was 5.44%; that for `C=CCn1c(=NC(=O)c2ccc(S(=O)(=O)N3CCCC3)cc2)sc2cc(NC(C)=O)ccc21` was 29.4% (active).
In the case of `Cc1nc2nc(SCC(=O)c3ccccc3)[nH]c2cc1Br`, the inhibition was 28.4% (active).
As for `O=C(Oc1ccccc1)Oc1ccc2c(c1)oc(=O)c1ccccc12`, the figure is 46.9% (active); as for `Cc1ccc(-n2c(SCC(=O)NCCC3=CCCCC3)nc3n[nH]c(C)c3c2=N)cc1Cl`, 22.1% (active).
The value for `CCOc1cc2ccccc2cc1C(=O)Nc1ccccn1` was 12.1% (active); that for `N#Cc1ccccc1NC(=O)c1cccc(COc2ccc(Cl)cc2Cl)c1` was 15.1% (active); that for `COCCNC(=O)c1cc2c(Br)ccc(Br)c2nc1N` was 16.4% (active).
The value for `CCn1nnc2cc(C(=O)Nc3ccc(C(=O)OC(C)C)cc3)ccc21` was 25.6% (active); that for `COC(=O)C1=C(C)N(Cc2ccccc2C(F)(F)F)C(=NCc2ccc(OC)cc2)NC1c1cccc(C(F)(F)F)c1` (stereo not drawn) was 6.91%.
With `COc1ccc(-n2nnnc2-c2nc3ccccc3s2)cc1`, the inhibition was 30.8% (active).
The value for `COc1cccc(NS(=O)(=O)c2ccc3[nH]cc(C(=O)NCCCOC(C)C)c(=O)c3c2)c1` was 18.6% (active); that for `Cc1ccc(-c2cc(C(=O)NCc3cn(C)nc3C)c3cc(Br)ccc3n2)cc1` was 18.5% (active).
The value for `S=c1[nH]c2ccccc2c2ccccc12` was 14.6% (active); that for `COc1cccc(-n2c(SCC(=O)c3c[nH]c4ccccc34)nc3ccccc3c2=O)c1` was 27% (active).
As for `COc1ccc(Cl)cc1NC(=O)Cn1nc(-c2ccc(C)cc2)n(C)c1=S`, the figure is 12.2% (active); as for `CCOc1ccc(C(=O)COC(=O)c2ccc(-n3cnnn3)cc2)cc1`, 27.8% (active); as for `O=C(NCc1ccc(Cl)cc1)c1cc2c(nc3sccn32)s1`, 17.8% (active).
Take `CCn1c(SCC(=O)Nc2cccc(F)c2)nnc1-c1cc2cc(Br)ccc2o1`: the inhibition is 40.1% (active).
As for `COC(=O)c1ccc(NC(=S)Nc2cccc(C)n2)cc1`, the figure is 11% (active).
The value for `COCCCNc1nc2c(-c3cccc(C)c3)nnn2c2ccc(Cl)cc12` was 19.2% (active).
As for `O=C(Nc1c(Br)cc2c(c1Br)Cc1cc([N+](=O)[O-])ccc1-2)C(Cl)Cl`, the figure is 51.1% (active); as for `CC(=O)c1cc(C#N)c(SCC(=O)Nc2nccs2)nc1C`, 27.5% (active).
Take `COc1ccc(-c2csc(NC(=O)c3ccc(N4C(=O)CCC4=O)cc3)n2)cc1OC`: the inhibition is 15.2% (active).
With `Cc1cc(C)cc(NC(=O)C2CCCN(S(=O)(=O)c3ccc4[nH]c(=O)ccc4c3)C2)c1` (stereo not drawn), the inhibition is 23.8% (active).
The value for `CCOC(=O)c1c(C)[nH]c(C(=O)OCC(=O)c2ccc(OC)cc2OC)c1C` was 45.1% (active); that for `CC(=O)c1sc2nc(SCC(=O)N3CCCCC3)[nH]c(=O)c2c1C` was 25.6% (active); that for `CCc1ccc(NC(=O)CSc2nnc(-c3cnccn3)n2Cc2ccco2)cc1` was 22.4% (active).
As for `CCOc1cccc(NC(=O)Cn2nc(-c3ccc4c(c3)OCCO4)ccc2=O)c1`, the figure is 14.5% (active).
